Test results from PubChem BioAssay.
Calls of active or inactive are those of the source. Unless noted, the rule behind the calls is not given here.

Assays:
[1] = resazurin metabolic signal in HepG2 cells – cell-based, resazurin fluorescence, 24 h, PK04 Diversity Set, profiling panel (AID 1172); settings: HepG2 viability, higher = more signal
[2] = budding yeast growth changes without added modifier – OD600, strain BY4716, 24 h, basal condition, primary screen (AID 1173); settings: S. cerevisiae BY4716 growth, OD600, 24 h; higher = more signal, called active from +8 up or from −8 down
[3] = viability profiling in MM1S myeloma cells – cell-based, resazurin fluorescence, basal, 24 h, PK04 Diversity Set, profiling panel (AID 1174); settings: higher = more signal, called active from +8 up or from −8 down;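 note: MM1S multiple myeloma cell line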
[4] = biological target: Dihydroorotate dehydrogenase (quinone), mitochondrial (Plasmodium falciparum (isolate 3D7)) (UniProt Q08210); assay: inhibition of P. falciparum DHODH – biochemical, C-terminal His tag, absorbance 600 nm, primary screen (AID 1175); settings: PfDHODH enzyme, DCIP absorbance 600 nm; higher = more signal, called active from +8 up or from −8 down;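 note: recombinant parasite enzyme with a five histidine tag at its C terminus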
Sequence of Dihydroorotate dehydrogenase (quinone), mitochondrial (Plasmodium falciparum (isolate 3D7)) (Q08210 whole entry, looked up): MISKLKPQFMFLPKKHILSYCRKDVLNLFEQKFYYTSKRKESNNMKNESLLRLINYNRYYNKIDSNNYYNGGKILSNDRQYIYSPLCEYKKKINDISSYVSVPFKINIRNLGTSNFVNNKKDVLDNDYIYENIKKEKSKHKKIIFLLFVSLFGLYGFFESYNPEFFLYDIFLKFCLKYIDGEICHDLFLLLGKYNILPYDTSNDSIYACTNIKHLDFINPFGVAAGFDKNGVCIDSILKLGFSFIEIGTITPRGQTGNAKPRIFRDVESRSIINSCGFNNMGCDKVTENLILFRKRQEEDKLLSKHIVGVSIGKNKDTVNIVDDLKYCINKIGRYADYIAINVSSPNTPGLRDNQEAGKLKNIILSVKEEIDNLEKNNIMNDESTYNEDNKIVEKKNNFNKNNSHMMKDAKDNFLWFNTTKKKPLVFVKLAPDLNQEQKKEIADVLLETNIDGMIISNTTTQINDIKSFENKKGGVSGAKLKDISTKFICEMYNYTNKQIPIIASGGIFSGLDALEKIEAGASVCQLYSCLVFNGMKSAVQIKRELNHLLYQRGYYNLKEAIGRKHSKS

[5] = inhibition of PAO1 biofilm formation – strain PAO1, LB-PBS medium, absorbance 600 nm, primary screen (AID 1176); settings: P. aeruginosa PAO1 growth/biofilm, A600, 12 h; higher = more signal
[6] = growth modulation of vineyard yeast isolate – strain RM11-1a, OD600, basal, 24 h, primary screen (AID 1177);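 note: cultures grown under basal conditions with no added stressor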; settings: S. cerevisiae RM11-1a growth, OD600, 24 h; higher = more signal, called active from +8 up or from −8 down
[7] = growth of efflux-deficient E. coli DRC39 – strain DRC39, OD650, 24 h, E. coli filamentation inducers, primary screen (AID 1178);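 note: growth measured as culture turbidity by optical density at 650 nm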; settings: E. coli DRC39 acrAB, higher = more signal, called active from +8 up or from −8 down
[8] = growth of efflux-deficient E. coli DRC39 – strain DRC39, OD650, 48 h, E. coli filamentation inducers, primary screen (AID 1179);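 note: screen aims at cell division blockers that make cells filament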; settings: E. coli DRC39 delta-acrAB growth, higher = more signal, called active from +8 up or from −8 down
[9] = viability profiling in RPMI8226 myeloma cells – cell-based, resazurin fluorescence, basal, 24 h, PK04 Diversity Set, profiling panel (AID 1180); settings: higher = more signal;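 note: RPMI8826 multiple myeloma cell line at 5000 cells per well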
[10] = biological target: E3 ubiquitin-protein ligase XIAP (Homo sapiens) (UniProt P98170); assay: small molecules binding XIAP protein – biophysical, small-molecule microarray, fluorescence 635 nm, primary screen (AID 1181); settings: higher = more signal;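 note: score merges 667 nm emission and signal to noise over triplicate slides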
Sequence of E3 ubiquitin-protein ligase XIAP (Homo sapiens) (P98170 whole entry, looked up, the tested form may be a part): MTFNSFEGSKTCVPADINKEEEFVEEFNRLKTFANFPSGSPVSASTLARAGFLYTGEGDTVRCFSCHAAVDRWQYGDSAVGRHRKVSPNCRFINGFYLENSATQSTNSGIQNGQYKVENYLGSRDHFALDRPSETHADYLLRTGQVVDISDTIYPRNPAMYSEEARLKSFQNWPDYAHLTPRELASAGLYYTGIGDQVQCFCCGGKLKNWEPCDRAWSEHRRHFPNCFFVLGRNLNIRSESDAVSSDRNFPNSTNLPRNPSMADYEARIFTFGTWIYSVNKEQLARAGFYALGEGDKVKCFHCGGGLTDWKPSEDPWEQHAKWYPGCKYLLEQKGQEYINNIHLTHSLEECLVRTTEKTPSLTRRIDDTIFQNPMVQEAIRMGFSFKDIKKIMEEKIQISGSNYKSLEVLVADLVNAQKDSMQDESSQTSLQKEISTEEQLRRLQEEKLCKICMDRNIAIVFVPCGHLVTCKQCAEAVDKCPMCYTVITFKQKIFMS

[11] = test system: XIP peptide (Xip251-270) binding; assay: XIP fragment 251-270 binding compounds – biochemical, small-molecule microarray, fluorescence 635/667 nm, 0.1 µg/mL protein, primary screen (AID 1182); settings: fluorescent protein binding, 635 nm, higher = more signal, called active from +8 up or from −8 down
[12] = test system: XIP peptide (Xip251-270); assay: compounds binding XIP fragment 251-270 – biochemical, small-molecule microarray, fluorescence 635/667 nm, 0.5 µg/mL protein, primary screen (AID 1183); settings: fluorescence 635 nm, higher = more signal
[13] = blood-stage malaria parasite viability loss – strain 3D7, DAPI fluorescence, 100 nL, primary screen (AID 1184);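 note: parasites grown inside human red blood cells in medium with human serum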; settings: P. falciparum 3D7 growth, 3 d, higher = more signal
[14] = biological target: Homeobox protein Hox-A13 (Mus musculus) (UniProt Q62424); assay: disruptors of Hoxa13 oligonucleotide interaction – biochemical, fluorescence polarization, labeled oligonucleotide, primary screen (AID 1185); settings: Hoxa13:DNA binding, 15 min, higher = more signal, called active from +8 up or from −8 down
Sequence of Homeobox protein Hox-A13 (Mus musculus) (Q62424 whole entry, looked up): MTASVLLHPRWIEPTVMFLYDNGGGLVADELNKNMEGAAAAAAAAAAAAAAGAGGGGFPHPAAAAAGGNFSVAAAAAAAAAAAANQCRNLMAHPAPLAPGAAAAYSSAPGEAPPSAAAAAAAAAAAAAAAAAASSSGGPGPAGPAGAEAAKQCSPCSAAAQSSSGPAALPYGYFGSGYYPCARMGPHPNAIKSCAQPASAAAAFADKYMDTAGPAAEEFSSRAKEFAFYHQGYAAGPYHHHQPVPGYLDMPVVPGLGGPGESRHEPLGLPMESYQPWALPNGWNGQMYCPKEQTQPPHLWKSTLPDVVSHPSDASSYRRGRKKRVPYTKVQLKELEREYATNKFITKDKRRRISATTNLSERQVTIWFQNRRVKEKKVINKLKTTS

Compound | z-score [1] | z-score [2] | z-score [3] | composite z-score [4] | z-score [5] | z-score [6] | z-score [7] | z-score [8] | z-score [9] | composite z-score [10] | composite z-score [11] | composite z-score [12] | z-score [13] | z-score [14]
CCOC(=O)CCN1C(=O)[C@H]2[C@H]3[C@H](O)[C@H](O)CC(=NNC(=O)OCc4ccc(OC)cc4)[C@@H]3CC[C@H]2C1=O | -0.54 | 0.458 (inactive) | -1.24 (inactive) | 0.489 (inactive) | -0.0242 (inactive) | -0.217 (inactive) | 0.149 (inactive) | 0.237 (inactive) | -1.14 | -0.171 | 0.59 (inactive) | 0.05 | -0.688 | 0.614 (inactive)
CC(C)=CCCC(C)=CCON=C1[C@H]2CCn3c(=O)n(Cc4cc5c(cc4Cl)OCO5)c(=O)n3[C@H]2[C@H](O)[C@@H]2O[C@H]12 | -0.594 | -0.696 (inactive) | -0.738 (inactive) | 0.207 (inactive) | -0.471 (inactive) | -0.537 (inactive) | -0.464 (inactive) | -0.72 (inactive) | -0.357 | -0.224 | -0.0418 (inactive) | 0.208 | -1.17 | -1.16 (inactive)
CCOC(=O)NN=C1C[C@@H](O)[C@@H](O)[C@@H]2[C@@H]3C(=O)N(C[C@@H]4CCCO4)C(=O)[C@@H]3CC[C@@H]12 | 0.208 | 0.623 (inactive) | -0.307 (inactive) | -0.851 (inactive) | -0.674 (inactive) | 0.664 (inactive) | 0.914 (inactive) | 1.4 (inactive) | 0.0557 | 0.0432 | 0.0985 (inactive) | -0.0422 | 0.839 | 0.513 (inactive)
C[C@@H]1C=CCC(=O)OC[C@H](C)C(=O)N2CCC[C@H]2C(=O)OC1 | 0.613 | 0.516 (inactive) | -0.0084 (inactive) | -0.697 (inactive) | -0.549 (inactive) | 0.21 (inactive) | 0.686 (inactive) | 0.528 (inactive) | 0.575 | -0.0416 | -0.318 (inactive) | 0.827 | 0.207 | -0.596 (inactive)
O=C1[C@H]2[C@H]3[C@H](O)[C@H](O)CC(=NO[C@@H]4O[C@H](CO)[C@@H](O)[C@H](O)[C@H]4O)[C@H]3CC[C@H]2C(=O)N1Cc1ccc2c(c1)OCO2 | 0.777 | -0.159 (inactive) | 0.466 (inactive) | 0.461 (inactive) | -0.249 (inactive) | 0.929 (inactive) | 0.76 (inactive) | 0.385 (inactive) | 0.367 | -0.4 | -0.0799 (inactive) | 0.0812 | 0.185 | -0.567 (inactive)
O=C1[C@H]2[C@H]3[C@H](O)[C@H](O)CC(=NO[C@@H]4O[C@H](CO)[C@@H](O)[C@H](O)[C@H]4O)[C@@H]3CC[C@H]2C(=O)N1Cc1ccccc1 | 1.04 | -0.391 (inactive) | 0.0897 (inactive) | 0.261 (inactive) | 0.565 (inactive) | -0.497 (inactive) | 0.405 (inactive) | 1.21 (inactive) | -0.145 | 0.0689 | 0.0711 (inactive) | 0.216 | -0.165 | 0.638 (inactive)
CCOC(=O)NN=C1C[C@@H](O)[C@@H](O)[C@@H]2[C@@H]3C(=O)N(C4CCCCC4)C(=O)[C@@H]3CC[C@@H]12 | -0.252 | 0.126 (inactive) | -0.292 (inactive) | -1.71 (inactive) | 0.283 (inactive) | -0.845 (inactive) | -0.959 (inactive) | -0.499 (inactive) | -0.145 | -0.102 | 0.311 (inactive) | 0.101 | 1.51 | -0.86 (inactive)
CC(C)CON=C1C[C@@H](O)[C@@H](O)[C@@H]2[C@@H]3C(=O)N(C[C@@H]4CCCO4)C(=O)[C@@H]3CC[C@H]12 | 0.511 | -0.138 (inactive) | -0.594 (inactive) | -0.849 (inactive) | 0.884 (inactive) | -0.776 (inactive) | -0.353 (inactive) | 0.0723 (inactive) | 0.139 | -0.174 | -0.125 (inactive) | 0.0241 | -0.421 | -1.58 (inactive)
O=C1C[C@@H](O)[C@@H](O)[C@@H]2[C@@H]3C(=O)N(c4ccc(F)cc4F)C(=O)[C@@H]3CC[C@@H]12 | 0.685 | 0.461 (inactive) | 0.491 (inactive) | 0.374 (inactive) | -0.626 (inactive) | -0.584 (inactive) | -0.385 (inactive) | -0.302 (inactive) | 0.481 | -0.0735 | 0.0164 (inactive) | -0.0741 | 0.452 | -0.595 (inactive)
CCc1cc2c(nc1CC)CCN(CCC(C)=NO[C@@H](C)c1cc(-c3c(C)cc(C)cc3C)no1)C2 | -0.0169 | -2.75 (inactive) | -0.433 (inactive) | -0.0406 (inactive) | 0.903 (inactive) | 0.526 (inactive) | 0.416 (inactive) | 0.566 (inactive) | 0.374 | 0.19 | -0.712 (inactive) | 0.325 | 0.319 | -2.85 (inactive)
O=C(NN=C1C[C@@H](O)[C@@H](O)[C@@H]2[C@@H]3C(=O)N(c4cccc(Oc5ccccc5)c4)C(=O)[C@@H]3CC[C@@H]12)OCc1ccccc1 | -0.198 | 0.498 (inactive) | 0.243 (inactive) | 0.351 (inactive) | 0.0942 (inactive) | 0.775 (inactive) | -0.134 (inactive) | -0.192 (inactive) | 0.464 | -0.0506 | -0.0987 (inactive) | 0.381 | -0.763 | -4.96 (inactive)
